Inconclusive results are not listed. The source made the active and inactive calls. Calls come from the whole dose curve; as a rule, active = well fitted cell-killing curve with a large enough effect; inconclusive = small, poorly fitted or top-dose-only effect, or effect the other way; inactive = flat fitted curve, though single readings scatter. *1 amine or outer side, *2 acyl side, *3 side chain or, on linkers, in order; H or OH if unused. Where a SMILES comes first, the peptide text is derived from it. [ ]: non-standard residue; d: D form. The star is where a group is joined. ξ: configuration not given here. X9 = CCC(C)(N*)C(=O)C1CC[C@@H](C(=O)N[C@@H](Cc2ccccc2)C(=O)NCC(=O)O)N1; X8 = O=C([C@@H]1CC(O)CN1[*:1])[*:2]; aIle = CC[C@@H](C)[C@H](N)C(=O)O; Thr(3ξ) = CC(O)[C@H](N)C(=O)O; ξIva = CCC(C)(N)C(=O)O; Aib = CC(C)(N)C(=O)O
How the values were obtained:
Experiment in all cases: Primary qHTS to identify gynecologic anti-cancer compounds using libraries of approved drugs and bioactive compounds (AID 1345084); note: nearly all actives have a fitted effect of over 55% in size
Conditions in all cases: Gynecologic cancer cell panel viability, ATPlite luminescence, 48 h; series mostly up to 57.5 µM
[1] = test system: PA-1
Procedure, shortened: (§1)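 Cells, 1,000 per well, were allowed to settle for 16 h at 37 C before compound addition. Five concentrations were tested for 48 h, and viability was read by ATPlite luminescence after 15 min at room temperature.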

[2] = test system: SKOV3
Procedure, shortened: as §1

[3] = test system: Tov-21-G
Procedure, shortened: as §1

[4] = test system: Tov112D
Procedure, shortened: as §1
% is set by controls: 0 for no effect and ±100 for the full control effect.

CS(=O)(=O)c1ccccc1N1CCN(c2nc3c(c(=O)[nH]2)CSCC3)CC1
inactive: Potency [1] | Potency [2] | Potency [3] | Potency [4]

CC1=C2CC(=O)C(C)CC/C=C(\C)CC2OC1=O (configuration not stated)
inactive: Potency [1] | Potency [2] | Potency [3] | Potency [4]

Nc1ncnc2c1C(=O)N(c1ccc(C3CCC(CC(=O)O)CC3)cc1)CCO2 (configuration not stated)
inactive: Potency [1] | Potency [2] | Potency [3] | Potency [4]

C/C=C(\C)C(=O)OC1CC2C(CC=C3CC(OC4CC(OC)C(OC5CC(OC)C(OC6CC(OC)C(OC7CC(OC)C(OC8CC(OC)C(OC9OC(CO)C(O)C(O)C9O)C(C)O8)C(C)O7)C(C)O6)C(C)O5)C(C)O4)CCC32C)C2(O)CCC(C(C)=O)C12C (configuration not stated)
inactive: activity change, negative = cytotoxicity [1] -0.231% [at 6.55 µM] | activity change, negative = cytotoxicity [2] -2.08% [at 6.55 µM] | activity change, negative = cytotoxicity [3] 2.5% [at 6.55 µM] | activity change, negative = cytotoxicity [4] -1.72% [at 6.55 µM]

CC(C)N(CCCNC(=O)Nc1ccc(C(C)(C)C)cc1)C[C@H]1O[C@@H](n2ccc3c(N)ncnc32)[C@H](O)[C@@H]1O
inactive: Potency [1] | Potency [2] | Potency [3] | Potency [4]

CC(C)(OC1OC(CO)C(O)C(O)C1O)C1CCC(O)(CO)C2CC(=O)C(C)(O)C2C1 (configuration not stated)
inactive: Potency [1] | Potency [2] | Potency [3] | Potency [4]

C=C(CCO)C(=O)OCC1OCC(OC(=O)C(=C)CCO[C@@H]2O[C@H](CO)[C@@H](O)[C@H](O)[C@H]2O)C(O)C1O (some centres not stated)
inactive: Potency [1] | Potency [2] | Potency [3] | Potency [4]

C=C[C@]1(C)C[C@@H](OC(=O)CSC2C[C@H]3CC[C@@H](C2)N3C)[C@]2(C)[C@H](C)CC[C@]3(CCC(=O)[C@H]32)[C@@H](C)[C@@H]1O (some centres not stated)
inactive: Potency [1] | Potency [2] | Potency [3] | Potency [4]

CCc1cccc2c3c([nH]c12)[C@@](CC)(CC(=O)O)OCC3
inactive: Potency [1] | Potency [2] | Potency [3] | Potency [4]

CC1=C(CC/C(C)=C/C(=O)O)[C@@]2(C)CCCC(C)(C)C2CC1=O (some centres not stated)
inactive: Potency [1] | Potency [2] | Potency [3] | Potency [4]

CC[C@H]1OC(=O)[C@H](C)[C@@H](O[C@H]2C[C@@](C)(OC)[C@@H](O)[C@H](C)O2)C(C)[C@@H](O[C@@H]2O[C@H](C)C[C@H](N(C)C)[C@H]2O)[C@](C)(O)C[C@@H](C)CN(C)[C@H](C)[C@@H](O)[C@]1(C)O (some centres not stated)
inactive: Potency [1] | Potency [2] | Potency [3] | Potency [4]

C=C1C[C@@]2(O)O[C@@]3(C[C@H]2C(C)C)[C@@H](C)CC[C@@H]13
inactive: Potency [1] | Potency [2] | Potency [3] | Potency [4]

CCC(C)C(=O)O[C@H]1[C@@H](O[C@H]2O[C@H](CO)[C@@H](O)[C@H](O)[C@H]2O)O[C@H](CO)[C@@H](O)[C@@H]1O (some centres not stated)
inactive: Potency [1] | Potency [2] | Potency [3] | Potency [4]

OC[C@H]1O[C@@H](OC[C@H]2O[C@@H](OCc3ccccc3)[C@H](O)[C@@H](O)[C@@H]2O)[C@H](O)[C@@H](O)[C@@H]1O
inactive: Potency [1] | Potency [2] | Potency [3] | Potency [4]

COc1c(C)c(OCC(O)C(C)(C)O)cc2c1CNC2=O (configuration not stated)
inactive: Potency [1] | Potency [2] | Potency [3] | Potency [4]

O=C(NCC(=O)N1CCCC1)Nc1ccc2ccccc2c1
inactive: Potency [1] | Potency [2] | Potency [3] | Potency [4]

C[C@@H]1O[C@@H](O[C@H]2[C@H](O[C@H]3[C@H](O[C@H]4CC[C@@]5(C)C(CC[C@]6(C)C5CC=C5[C@@H]7CC(C)(C)C[C@@H](O)[C@]7(C)CC[C@]56C)[C@@]4(C)CO)O[C@H](C(=O)O)[C@@H](O)[C@@H]3O)O[C@H](CO)[C@H](O)[C@@H]2O)[C@H](O)[C@H](O)[C@H]1O (some centres not stated)
inactive: activity change, negative = cytotoxicity [1] 4.96% [at 11.6 µM] | activity change, negative = cytotoxicity [2] 11% [at 11.6 µM] | activity change, negative = cytotoxicity [3] 5.74% [at 11.6 µM] | activity change, negative = cytotoxicity [4] 0.964% [at 11.6 µM]

CC(=O)O[C@H]1C[C@@H](O)C(C)(C)C2C[C@@H](OC(C)=O)[C@]3(C)C(CC[C@@]4(C)[C@H](c5ccoc5)OC(=O)[C@H]5O[C@]543)[C@]21C (some centres not stated)
inactive: Potency [1] | Potency [2] | Potency [3] | Potency [4]

CC[C@@H](C)[C@H](NC(=O)C(C)(C)NC(=O)[C@H](CCC(N)=O)NC(=O)C(C)(CC)NC(=O)[C@H](Cc1c[nH]c2ccccc12)NC(C)=O)C(=O)N[C@H](C(=O)NC(C)(C)C(=O)N[C@@H](CC(C)C)C(=O)NC(C)(C)C(=O)N1CCC[C@H]1C(=O)N[C@@H](CCC(N)=O)C(=O)NC(C)(C)C(=O)N1CC(O)C[C@H]1C(=O)NC(C)(CC)C(=O)C1CC[C@@H](C(=O)N[C@@H](Cc2ccccc2)C(=O)NCC(=O)O)N1)C(C)O (some centres not stated) (Ac-W[ξIva]Q[Aib][aIle][Thr(3ξ)][Aib]L[Aib]PQ[Aib][X8]-X9)
inactive: activity change, negative = cytotoxicity [1] -32% [at 6.55 µM] | activity change, negative = cytotoxicity [2] -9.13% [at 6.55 µM] | activity change, negative = cytotoxicity [3] -16.8% [at 6.55 µM] | activity change, negative = cytotoxicity [4] -24.7% [at 6.55 µM]

COc1cc(-c2ccc(O)cc2)c(OC)c(O)c1C1=CC(=O)OC1CC(=O)O (configuration not stated)
inactive: Potency [1] | Potency [2] | Potency [3] | Potency [4]

CC(=O)O[C@H]1C[C@@H](O)C(C)(C)C2C[C@@H](OC(C)=O)[C@@]3(C)C4=CCC(C(CO)CC(O)C5OC5(C)C)[C@]4(C)CCC3[C@]21C (some centres not stated)
inactive: Potency [1] | Potency [2] | Potency [3] | Potency [4]

CCC(CC)CC1(C(=O)Nc2ccccc2SC(=O)C(C)C)CCCCC1
inactive: Potency [1] | Potency [2] | Potency [3] | Potency [4]

O=C(/C=C/c1ccc(O)c(O)c1)OC[C@H]1O[C@@H](OC2CCCCC2O)[C@H](O)[C@@H](O)[C@@H]1O (some centres not stated)
inactive: Potency [1] | Potency [2] | Potency [3] | Potency [4]

COc1ccnc2[nH]cc(C(=O)C(=O)N3CCN(C(=O)c4ccccc4)CC3C)c12 (configuration not stated)
inactive: Potency [1] | Potency [2] | Potency [3] | Potency [4]

CCOC(=O)C1=C(N)Oc2ccc(Cl)cc2C1C(C#N)C(=O)OCC (configuration not stated)
inactive: Potency [1] | Potency [2] | Potency [3] | Potency [4]

CC(=O)OC/C(=C/C(=O)O)CC[C@@H]1C(C)=CC(=O)[C@@H]2C(C)(C)CCC[C@@]12C
inactive: Potency [1] | Potency [2] | Potency [3] | Potency [4]

C=C1CC[C@]2(C(=O)O[C@@H]3O[C@H](CO)[C@@H](O)[C@H](O)[C@H]3O)CC[C@]3(C)C(=CCC4[C@@]5(C)C[C@H](O)[C@@H](O[C@@H]6O[C@H](C(=O)O)[C@@H](O)[C@H](O)[C@H]6O)[C@](C)(C=O)C5CC[C@]43C)C2C1 (some centres not stated)
inactive: activity change, negative = cytotoxicity [1] 8.86% [at 11.6 µM] | activity change, negative = cytotoxicity [2] -9% [at 11.6 µM] | activity change, negative = cytotoxicity [3] 6.07% [at 11.6 µM] | activity change, negative = cytotoxicity [4] 5.76% [at 11.6 µM]

Cc1ccccc1-c1cc(N2CCN(C)CC2)ncc1N(C)C(=O)C(C)(C)c1cc(C(F)(F)F)cc(C(F)(F)F)c1
inactive: Potency [1] | Potency [2] | Potency [3] | Potency [4]

CC(=O)c1c(C)cccc1O[C@@H]1O[C@H](CO)[C@@H](O)[C@H](O)[C@H]1O
inactive: Potency [1] | Potency [2] | Potency [3] | Potency [4]

CC(=O)/C=C/C1(O)C(C)(C)CC(O)CC1(C)O (configuration not stated)
inactive: Potency [1] | Potency [2] | Potency [3] | Potency [4]

CC(=O)OC1C(C)C2C(OC3OC(CO)C(O)C(O)C3O)OC=C(C(=O)O)C2C1OC(=O)c1ccccc1 (configuration not stated)
inactive: Potency [1] | Potency [2] | Potency [3] | Potency [4]

CCCC(=O)Nc1cccc(NC(=O)c2ccccc2Br)c1
inactive: Potency [1] | Potency [2] | Potency [3] | Potency [4]

C=C1CCc2occ(C)c2[C@H]2[C@H]1[C@@]13O[C@@]1(C[C@@H](C)[C@H]3OC(C)=O)[C@H]1O[C@@]21C
inactive: Potency [1] | Potency [2] | Potency [3] | Potency [4]

CO[C@@H]1[C@]2(O)C(=O)N3/C=C\C(C)(C)c4[nH]c5ccccc5c4/C=C\3C(=O)N2[C@]23[C@H](CO)C(C)(C)N2c2ccccc2[C@]13O
inactive: Potency [1] | Potency [2] | Potency [3] | Potency [4]

COC(=O)C(CC1(OC(=O)C(C)C)c2ccccc2N2C(=O)C(C)(C)N(O)C21)n1cnc2ccccc2c1=O (configuration not stated)
inactive: Potency [1] | Potency [2] | Potency [3] | Potency [4]

O=C(O)CC1(O)C(=O)Nc2ccccc21 (configuration not stated)
inactive: Potency [1] | Potency [2] | Potency [3] | Potency [4]

C=C(C(=O)OC)[C@]12O[C@@](C)(CC[C@@]3(O)/C(=C\C)C(=O)O[C@]3(C)C[C@@H]1OC(=O)C(CO)CN1CCCC1C(=O)O)CC2=O (some centres not stated)
inactive: Potency [1] | Potency [2] | Potency [3] | Potency [4]

Cc1cc(CNC(=O)c2cc(C(=O)NCc3ccc(F)c(C)c3)ncn2)ccc1F
inactive: Potency [1] | Potency [2] | Potency [3] | Potency [4]
